Screens as filed in PubChem.
A selection: hits, their analogues and other compounds. The true share with any hit is near 19%.
TDP1 cell noCPT = qHTS for Inhibitors of human tyrosyl-DNA phosphodiesterase 1 (TDP1): qHTS in cells in absence of CPT; DT40 Tdp1-/- hTDP1 cells, no CPT, ATP luminescence, 48 h; Potency, µM (titrated, usually from 46.2 µM), usual class: inhibitors; 15% of 420,000 active; AID 686978, 2013; also: nearly all actives have a fitted effect of over 55% in size
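No-CPT arm: Tdp1-/-;hTDP1 DT40 cells (400/well) plus compounds, incubated ≥48 hr at 37 °C. Readout CellTiter-Glo luminescence.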
Chronic BCR inh = chronic active BCR signaling inhibition; ABC-DLBCL IkBa-CBG/CBR reporter, luminescence ratio, 4 h; 0.05% of 340,000 active; AID 493014; Potency, µM (titrated, usually from 46.1 µM), usual class: inhibitors; active = well fitted inhibition curve with a large enough effect in the signal ratio, with a control signal flat, not every such curve was filed as active; inconclusive = small, poorly fitted or top-dose-only effect, or effect the other way, or a change in a side signal; the % refers to the signal ratio
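Doxycycline induced both beetle luciferases in TMD8 lymphoma cells; IKK-driven degradation limits the IkappaBalpha-fused green signal, while red luminescence normalises for cell number and nonspecific effects. Compounds tested up to 46 uM, 4 hrs.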
MCF10A rerep = induces DNA re-replication in MCF 10a normal breast cells; Potency, µM (doses to about 46.1 µM), hits mostly activators; 2.9% of 350,000 active; AID 624296; MCF 10A DNA re-replication, Hoechst nuclear intensity, 48 h; also: nearly all actives have a fitted effect of over 50% in size
IL1B secr inh = inhibitors of inflammasome signaling (IL-1 beta secretion); 4.7% of 360,000 active; THP-1 LPS/ATP IL-1B secretion, AlphaLISA, 16 h; stronger effect = lower value; activity change, % at 57.5 µM; AID 743279; in the data active = activity change below about -50%; inconclusive = mostly about -30% to -49%
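THP-1 cells pretreated 1 hr with compounds (up to 57.5 uM final), then stimulated with LPS (250 ng/mL final) plus ATP (1.25 mM final); secreted IL-1B measured by AlphaLISA after 16 hr, decreased signal indicating inhibition.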
SW480 rereplic = inducers of DNA re-replication in SW480 colon cancer cells. SW480 DNA re-replication, Hoechst DNA content imaging, 48 h. Potency, µM (series often up to 46.1 µM), usual class: activators. 1.8% of 340,000 active; also: nearly all actives have a fitted effect of over 55% in size
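Treated cells incubate 48 hr (37 C, 5% CO2), are stained 40 min with Hoechst, and nuclear fluorescence is enumerated; a rise in nuclei with high DNA signal marks re-replication.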
DT40 TDP1 CPT = DT40-hTDP1 cell growth loss with CPT | 12% of 420,000 active | AID 686979 | chicken DT40 Tdp1-/-;hTDP1 cells + 20 nM CPT, ATP luminescence, 48 h | Potency, µM (highest dose often 46.2 µM), actives largely listed as inhibitors; also: nearly all actives have a fitted effect of over 55% in size
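Cell growth measured by CellTiter-Glo luminescence after a minimum 48 h, 37 C compound exposure with 20 nM CPT in Tdp1-knockout DT40 cells stably expressing hTDP1, seeded 400/well; qHTS titration format.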
A number is an active result; – = inactive; ? = inconclusive; · = not tested or not shown; [ ] = another dose, or the depositor's remark. Unless noted, calls follow the shape of the dose curve; as a rule, active = well fitted curve in the direction sought with a large enough effect; inconclusive = small, poorly fitted or top-dose-only effect, or another doubt; inactive = no such curve, though single readings can be large; an effect the other way counts as inactive or inconclusive.

SMILES | TDP1 cell noCPT | Chronic BCR inh | MCF10A rerep | IL1B secr inh | SW480 rereplic | DT40 TDP1 CPT
Cn1c(OCc2ccc3c(c2)OCO3)nc2c1c(=O)n(Cc1cccc(Cl)c1)c(=O)n2C | 10.3µM | · | – | – | – | ?
CC(C)(C)[C@H]1CCC(=O)N([C@H](CSc2ccc(Br)cc2)Cc2ccccc2)CC1 | 14µM | – | – | – | – | 18µM
O=C(CCN1C(=O)/C(=C/c2cccs2)SC1=S)Nc1cccc(O)c1 | ? | – | ? | -81.5 | – | –
CC(C)c1ccc(C2=CC(c3ccc(C(C)C)cc3)n3nnnc3N2)cc1 (centres undefined) | 15µM | ? | · | · | · | 15µM
COc1ccc(-n2nc3c(N4CCC(C(=O)NCC(C)c5ccccc5)CC4)nnc(C)c3c2C)cc1 (centres undefined) | ? | – | ? | -95.5 | ? | ?
O=C(NC(=S)Nc1ccccc1N1CCCCC1)c1ccccc1 | 26µM | – | ? | – | – | ?
O=C(O)CSc1nc(-c2cccs2)cc(C(F)(F)F)n1 | – | – | – | ? | – | –
CCOc1ccc(C(=O)CCc2nc3ccccc3s2)cc1 | – | ? | ? | – | – | –
O=C(COCc1cc(-c2ccc3c(c2)OCO3)on1)N1CCN(c2ccccc2)CC1 | ? | ? | – | ? | – | ?
CC(C)CNC(=O)C1(C)CCCN1C(=O)c1cccnc1Oc1ccccc1 (centres undefined) | – | · | · | – | · | –
N#C/C(=C\c1cccnc1)c1ccccn1 | – | – | – | – | – | –
CCc1cc2c(SCC(=O)Nc3ccc(NC(C)=O)cc3)ncnc2s1 | – | ? | – | – | – | –
C[C@@H]1CN([C@@H](C)CO)S(=O)(=O)c2ccc(Br)cc2O[C@@H]1CN(C)C(=O)c1ccccn1 | – | · | · | – | · | –
CCC(=O)NC(=S)Nc1ccc(NC(=O)COc2ccc(Cl)cc2Cl)cc1 | 8.2µM | – | ? | – | – | 16µM
OC[C@H]1O[C@@H](n2cnc3c(Nc4ccccc4)ncnc32)[C@H](O)[C@@H]1O | – | ? | ? | – | – | –
CN(Cc1ccco1)c1ncnc2ccc(-c3ccc4c(ccn4C)c3)cc12 | · | 6.51µM | ? | · | 3.66µM | ·
CC(=O)Nc1ccc(CN(C)CC2CCCN(CCc3cccc(C(F)(F)F)c3)C2)cc1 (centres undefined) | ? | – | ? | -69.2 | ? | 13µM
O=C1c2ccccc2C(=O)N1CCc1c(-c2[nH]c3ccccc3c2CCN2C(=O)c3ccccc3C2=O)[nH]c2ccccc12 | 18µM | · | – | – | – | 21µM
Cc1ccc(NC(=O)CNc2ccccc2N2CCCC2=O)cc1S(=O)(=O)N1CCCCC1 | 14.6µM | – | – | – | – | 16.4µM
C#CCN(Cc1nc(N2CCOCC2)c2ccc(Cl)cc2n1)Cc1ccco1 | ? | · | · | · | · | –[9.04 µM]
O=C(O)Cc1sc(Nc2ccccc2)nc1-c1ccccc1 | – | · | · | · | · | –
Cc1ccccc1C(=O)N1CCC(C(=O)Nc2cc(C(F)(F)F)ccc2N2CCCC2)CC1 | – | ? | – | – | – | –
COc1ccc(C2(CNC(=O)C(=O)Nc3cccc(C(F)(F)F)c3)CCCC2)cc1OC | 18µM | · | · | · | · | 21µM
